Hits are enriched below; roughly 2.4% of the tested compounds scored in any of these assays.
WRN inhibitor – blocks human WRN helicase; Potency, µM (series often up to 114 µM), for the others: at the highest dose activity change, negative = inhibition, most hits filed as inhibitors; 360,000 tested, 0.46% active; Q14191; WRN helicase unwinding, fluorescent forked duplex, kinetic; also: potency is read from the fitted curve at half-maximal effect; % is scaled to controls: 0 for no effect and ±100 for the full control effect; nearly all actives have a fitted effect of over 55% in size
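WRN at 20 nM final was preincubated with compound for 15 min at room temperature; reaction started with 100 nM forked duplex oligonucleotide carrying fluorophore and quencher plus 2 mM ATP (final). Unwinding followed kinetically by red fluorescence (ex 525/em 598 nm).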
Pol beta inh – DNA polymerase beta (human) inhibition | P06746 | Pol beta primer extension/strand displacement, fluorescence kinetic | Potency, µM (top dose mostly 114 µM), for the others: at the top dose activity change, negative = inhibition, hits mostly inhibitors | 340,000 tested, 1.3% active; also: potency is read from the fitted curve at half-maximal effect; % is scaled to controls: 0 for no effect and ±100 for the full control effect
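Enzyme-only controls used 10 nM Pol beta; buffer lacking enzyme served as negative control. Compound preincubated 15 min, then 50 nM substrate added; 0 and 10 min reads at room temperature.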
FEN1 inh – human FEN1 inhibition; P39748; Potency, µM (top dose mostly 114 µM), for inactives: at the top dose activity change, negative = inhibition, usual class: inhibitors; 390,000 tested, 0.35% active; Recombinant FEN1 flap cleavage, fluorescence, 15 min; also: potency is read from the fitted curve at half-maximal effect; % is scaled to controls: 0 for no effect and ±100 for the full control effect; nearly all actives have a fitted effect of over 65% in size
Target sequence (P39748 whole entry, looked up): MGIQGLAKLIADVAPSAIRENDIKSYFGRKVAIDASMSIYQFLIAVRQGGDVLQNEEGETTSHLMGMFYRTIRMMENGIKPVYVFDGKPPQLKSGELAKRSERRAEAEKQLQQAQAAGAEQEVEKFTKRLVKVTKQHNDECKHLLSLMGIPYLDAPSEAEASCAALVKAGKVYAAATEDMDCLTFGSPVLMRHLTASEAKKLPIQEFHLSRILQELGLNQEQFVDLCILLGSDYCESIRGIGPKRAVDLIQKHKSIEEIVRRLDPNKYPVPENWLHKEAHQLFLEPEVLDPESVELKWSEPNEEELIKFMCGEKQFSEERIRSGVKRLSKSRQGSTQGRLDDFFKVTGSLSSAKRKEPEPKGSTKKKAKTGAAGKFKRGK
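Compounds are tested as a concentration series against 10 nM FEN1; after a 15 min room-temperature preincubation, 50 nM substrate starts cleavage, with plate reads at 0 and 15 min. Normalized responses are fitted by a Hill equation.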
POLI inh – DNA polymerase iota (human) inhibition; Q9UNA4; Potency, µM (top dose mostly 115 µM), inactives show at the top dose activity, negative = inhibition, usual class: inhibitors; Pol iota fluorescent replication assay, 10 min; AID 588590; 390,000 tested, 1% active; also: potency is read from the fitted curve at half-maximal effect
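Fluorescent replication assay read twice, at 0 min and 10 min after adding 50 nM (final) substrate. Enzyme (10 nM) and compounds were first incubated 15 min at room temperature; enzyme-free buffer wells were negative controls.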
Pol kappa inh-1 – inhibitors of human DNA polymerase kappa; Q9UBT6; purified Pol kappa, fluorescent DNA synthesis assay, 10 min; Potency, µM (series often up to 107 µM), without a hit: top-dose activity, negative = inhibition, most hits filed as inhibitors; 400,000 tested, 0.53% active; AID 588579; also: potency is read from the fitted curve at half-maximal effect; % is scaled to controls: 0 for no effect and ±100 for the full control effect
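10 nM Pol kappa preincubated 15 min at room temperature with compounds, then reaction started with substrate at 50 nM final. Fluorescence read kinetically at 0 and 10 min; buffer-only wells served as negative control.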
Pol eta inh-1 – DNA polymerase eta (human) inhibition | Q9Y253 | recombinant Pol eta, fluorescent DNA replication assay | Potency, µM (titrated, usually from 114 µM), without a hit: at the highest dose activity change, negative = inhibition, most hits filed as inhibitors | 390,000 tested, 1.2% active | AID 588591; also: potency is read from the fitted curve at half-maximal effect; % is scaled to controls: 0 for no effect and ±100 for the full control effect
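Pol eta (10 nM) was preincubated with compounds for 15 min at room temperature, after which fluorescent replication substrate (50 nM final) was added to start the reaction. Fluorescence was read kinetically at 0 and 10 min.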
GALK confirm – confirmation of human galactokinase (GALK) inhibitors; purified GALK, Kinase-Glo ATP depletion luminescence; 150 tested, 70% active; Potency, µM (doses to about 115 µM), without a hit: at the highest dose activity, negative = inhibition, most hits filed as inhibitors; AID 2015; shares compounds with Pol eta inh-1
Redox cycling – redox cycling activity in phenol red-HRP assay; Potency, µM (highest dose often 115 µM), for the others: top-dose activity change, negative = H2O2 signal, actives largely listed as inhibitors; 150 tested, 40% active; Phenol red-HRP H2O2 redox cycling, absorbance 600 nm; shares compounds with Pol eta inh-1; AID 2035
HEK293 tox – reduces HEK-293 cell viability in GALK counter-screen; AID 2547; 170 tested, 10% active; HEK-293 viability, ATP luminescence (CellTiter-Glo), 24/48 h; shares compounds with Pol eta inh-1; Potency, µM (highest dose often 46.1 µM), for the others: at the top dose activity change, negative = cytotoxicity, usual class: inhibitors; also: potency is read from the fitted curve at half-maximal effect; % is scaled to controls: 0 for no effect and ±100 for the full control effect
Pol kappa inh-2 – confirmation of human DNA polymerase kappa inhibitors; AID 720501; 920 tested, 76% active; Potency, µM, most hits filed as inhibitors; purified Pol-kappa, fluorescent strand-displacement substrate; shares compounds with Pol eta inh-1; also: potency is read from the fitted curve at half-maximal effect
Pol eta inh-2 – confirmation of human DNA polymerase eta inhibitors; Potency, µM, most hits filed as inhibitors; Pol eta primer extension, TAMRA/BHQ fluorescence, 10 min; AID 720502; shares compounds with Pol eta inh-1; 2,600 tested, 64% active; also: potency is read from the fitted curve at half-maximal effect
The depositor's hits bear a star; ? = inconclusive; nt = no result shown; [ ] = another dose, or the depositor's remark. Calls follow the shape of the dose curve; as a rule, active = well fitted curve in the direction sought with a large enough effect; inconclusive = small, poorly fitted or top-dose-only effect, or another doubt; inactive = no such curve, though single readings can be large; an effect the other way counts as inactive or inconclusive.

SMILES	WRN inhibitor	Pol beta inh	FEN1 inh	POLI inh	Pol kappa inh-1	Pol eta inh-1	Pol eta inh-2	others
COc1ccc(-n2cc(-c3ccccc3)c3c(N4CCN(CCO)CC4)ncnc32)cc1	-9%	-24%	-6%	1%	-5%	-15%	nt	GALK confirm=-9%;Redox cycling=-1%;HEK293 tox=-17%
CC[C@H](C)N(C)C(=O)c1cc2ccccc2c(-c2ccccc2Cl)n1	nt	nt	nt	nt	-8%[19.4 µM]	nt	nt
Cc1ccc(Cl)cc1NC(=O)CCn1cnc2ccccc2c1=O	nt	?	5%	?	-6%[60.1 µM]	45µM*	76*
O=C(NCc1ccco1)c1c[nH]c2ccc(S(=O)(=O)Nc3ccc(F)cc3F)cc2c1=O	nt	?	-12%	?	-26%	50µM*	nt	Pol kappa inh-2=?
O=c1cc(-c2ccc([N+](=O)[O-])cc2)nc2cc(-c3ccc(F)cc3)[nH]n12	?	-1%	-1%	?	-16%	20µM*	67*
Cc1ccc2oc(C(=O)N(Cc3ccccc3F)C3CCS(=O)(=O)C3)c(C)c2c1 (centres undefined)	nt	3%	5%	-12%	-25%	-11%	nt
COc1cc(OC)c2ccc(=O)oc2c1C(CC(=O)N1CCCC1)c1ccc2c(c1)OCO2 (centres undefined)	-32%	45µM*	-16%	71µM*	50µM*	?	?
COc1cccc(Nc2nn3c(=O)c4ccccc4nc3s2)c1	nt	nt	?	-18%	14%	50µM*	?
COc1cc2nc(N3CCN(c4cc(C)ccc4C)CC3)nc(N)c2cc1OC	14%	?	-8%	?	-4%	-25%	nt
COC(=O)C(CC(=O)c1ccc(Br)cc1)n1nc(C)cc1C (centres undefined)	-6%	-3%	10%	26%	-2%	-17%	nt
Nc1c(C(=O)Nc2cccc(C(=O)O)c2)sc2nc3c(cc12)CCCC3	-11%[11.6 µM]	1%	-1%	23%	-9%	?	?	Pol kappa inh-2=21*
Cc1cc(C)n2c(SCC(O)=C(C#N)c3nc4ccccc4[nH]3)nnc2n1	?	nt	?	11µM*	?	25µM*	?
O=C(CSc1nncc2ccccc12)Nc1cccc(C(=O)O)c1	-3%	19%	3%	?	0%	-22%	nt
COc1ccc2nc(Cl)c(C3CC(c4ccco4)=NN3C(=O)CCCC(=O)O)cc2c1 (centres undefined)	3%[11.6 µM]	?	0%	22µM*	28µM*	35µM*	76*
O=C(Nc1cccc(-c2cn3cccnc3n2)c1)c1ccco1	-3%	-12%	1%	3%	-4%	-5%	nt
NC(=O)c1ccc(-n2nnnc2SCC(=O)c2ccc(O)c(O)c2)cc1	35µM*	10µM*	-13%	14µM*	25µM*	10µM*	43*
CC1=C(C#N)C(=O)NC(=O)/C1=C\c1ccc(-c2ccc(C)cc2[N+](=O)[O-])o1	?	32µM*	-6%	?	-13%	50µM*	?
Cc1cccc2[nH]cc(/C=C3/C=Nc4ccccc43)c12	nt	nt	-4%	45%	-22%	nt	nt
CCN1CCN(CCNC(=O)c2ccc3nc(-c4cccc(C)c4)c(-c4cccc(C)c4)nc3c2)CC1	6%[57.1 µM]	19%	10%	-1%	12%	-25%	nt	GALK confirm=?;Redox cycling=-27%;HEK293 tox=?
N=C1/C(=C\c2coc3ccccc3c2=O)C(=O)N=C2SC=CN12	-21%[57.1 µM]	?	?	-3%	?	40µM*	?
O=c1[nH]c(Nc2ccccc2)cc2cc(Br)ccc12	-8%[57.1 µM]	nt	-15%	?	?	40µM*	?
CCN1/C(=C/c2cc[n+](CCCS(=O)(=O)[O-])c3ccccc23)Sc2ccccc21	-13%	?	?	?	-12%	-5%	nt
COc1cc(O)cc2cc3c(c(O)c12)C(=O)CC(C)(O)O3 (centres undefined)	-7%[11.6 µM]	50µM*	?	?	?	45µM*	?
Cc1nn(-c2ccccc2)c(C)c1-c1cc(C(=O)N/N=C/c2ccc(O)cc2)[nH]n1	-16%	10µM*	?	20µM*	79µM*	28µM*	43*
Cc1ccc2occ(CC(=O)Nc3ccc(Cl)c(C(F)(F)F)c3)c2c1	nt	-14%	-16%	-14%	8%	-28%	nt
SMILES	WRN inhibitor	Pol beta inh	FEN1 inh	POLI inh	Pol kappa inh-1	Pol eta inh-1	Pol eta inh-2	others
O=C(NCCS(=O)(=O)N1CCN(c2ccccc2F)CC1)C(c1ccccc1)c1ccccc1	nt	0%	16%	8%	-11%[60.1 µM]	-7%	nt
Cc1cc(SCc2cccc([N+](=O)[O-])c2)nc(=O)[nH]1	-11%	?	1%	?	-23%	4%	nt
CCN(CC)CCC(c1ccc(N(C)C)cc1)c1c(OC)cc(OC)c2c1OC(=O)CC2c1ccc(N(C)C)cc1 (centres undefined)	nt	nt	-5%	1%	5%	nt	nt
COc1cccc(-c2ccc3ncnc(Nc4ccccc4)c3c2)c1	nt	nt	nt	nt	0%[60.1 µM]	nt	nt
COc1ccc(C2=Nn3c(nnc3-c3ccccc3C(F)(F)F)SC2)cc1OC1CCOC1 (centres undefined)	nt	nt	-19%	-7%	?	-7%	nt	Pol kappa inh-2=4.7*
CC(C)NS(=O)(=O)c1ccc2[nH]c3nc(SCC(=O)Nc4ccc(F)c(F)c4)nnc3c2c1	nt	nt	-2%	79µM*	79µM*	nt	?
COC1=C/C(=C/c2c(N)n3nc(CC(=O)N4CCCC4)sc3nc2=O)C=CC1=O	-4%	-1%	-19%	?	?	-4%	nt

Source: PubChem BioAssay
